Source: PubChem (National Center for Advancing Translational Sciences (NCATS))
Only some compounds are listed: those with a hit (about 6.6% of all), similar ones and a draw of the others.
MCF10A rereplic: inducers of DNA re-replication in MCF 10A breast cells; 350,000 tested, 2.9% active; MCF 10A DNA re-replication, Hoechst nuclear intensity, 48 h; AID 624296; Potency, µM (series often up to 46.1 µM), hits mostly activators; further: nearly all actives have a fitted effect of over 50% in size
SW480 rerep: inducers of DNA re-replication in SW480 colon cancer cells; SW480 DNA re-replication, Hoechst DNA content imaging, 48 h; Potency, µM (highest dose often 46.1 µM), actives largely listed as activators; 340,000 tested, 1.8% active; AID 624297; further: nearly all actives have a fitted effect of over 55% in size
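DNA re-replication was detected as more nuclei of elevated Hoechst intensity after 48 hr exposure to compound (23 nL pinned per well of 250 cells).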
PTAP TSG101 blk: blocks PTAP/TSG101 interaction to inhibit HIV-1 budding. Q99816. Fluorescence polarization, FITC-PTAP peptide / Tsg101 binding. Potency, µM (doses to about 115 µM), actives largely listed as inhibitors. 340,000 tested, under 10 active. AID 493005; active means well fitted inhibition curve with a large enough effect in the main read-out, with a control signal flat, not every such curve was filed as active; inconclusive means small, poorly fitted or top-dose-only effect, or effect the other way, or a change in a side signal; inactive means no such curve, though single readings can be large or run the other way
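Tsg101 binding domain (10 uM final) was mixed with compound and a FITC-labeled PTAP peptide (50 nM final) in HEPES pH 7.5 buffer with NaCl, Tween 20, EDTA and TCEP; fluorescence polarization was read after 20 min at r.t.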
RGS4 inh: blocks human RGS4-accelerated GTP hydrolysis; 390,000 tested, 0.039% active; P49798; Potency, µM (doses to about 114 µM), most hits filed as inhibitors; Transcreener GDP fluorescence polarization, RGS4-accelerated GTP hydrolysis; AID 504845; further: nearly all actives have a fitted effect of over 75% in size
Target sequence (P49798 whole entry, looked up): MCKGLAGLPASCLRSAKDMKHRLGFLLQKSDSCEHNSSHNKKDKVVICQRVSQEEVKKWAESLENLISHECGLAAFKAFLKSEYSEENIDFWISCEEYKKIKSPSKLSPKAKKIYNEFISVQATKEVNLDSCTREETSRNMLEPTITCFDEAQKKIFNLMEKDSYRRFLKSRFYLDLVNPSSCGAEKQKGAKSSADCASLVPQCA
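MLSMR compounds (23 nl, pin-transferred) preincubated 10 min at room temperature with a 500nM (2x) first reagent, then RGS4 at 900nM (2x) plus Transcreener GDP mix added; fluorescence polarization (620/688 nm) read before and after 90 min at 30 °C.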
KB-3-1 cytotox: kills parental KB-3-1 adenocarcinoma cells | KB-3-1 viability, CellTiter-Glo ATP luminescence, 72 h | 400,000 tested, 1.4% active | AID 1347075 | Potency, µM (doses to about 46.1 µM), hits mostly cytotoxic; further: nearly all actives have a fitted effect of over 60% in size
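72 h, 37 °C compound treatment of KB-3-1 parental cells; CellTiter-Glo added, 10 min, luminescence read. Data corrected against DMSO-only plates and normalized before curve fitting.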
KB-V1 MDR tox: KB-V1 MDR subline cytotoxicity | KB-V1 MDR cells viability, CellTiter-Glo, 72 h | Potency, µM (series often up to 46.1 µM), hits mostly cytotoxic | 400,000 tested, 3.4% active | AID 1347076; further: nearly all actives have a fitted effect of over 60% in size
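KB-V1 MDR subline cells in DMEM (phenol-red free, 10% FBS) exposed to compounds in qHTS concentration series for 72 h at 37 degrees C. Viability read by CellTiter-Glo luminescence; concentration-effect curves fitted after normalization and correction.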
Each line names hits and unclear results; the compound was inactive in the other large screens. Unless noted, the call rests on the fitted dose curve; in most records, active means well fitted curve in the direction sought with a large enough effect; inconclusive means small, poorly fitted or top-dose-only effect, or another doubt; inactive means no such curve, though single readings can be large; an effect the other way counts as inactive or inconclusive.

c1ccc2c(C(c3nnnn3-c3ccc4c(c3)OCCO4)N3CCCC3)ccnc2c1 (configuration not stated)	none (no result: MCF10A rereplic, SW480 rerep, PTAP TSG101 blk, RGS4 inh)
S=C1SCN(Cc2cccnc2)CN1Cc1cccnc1	MCF10A rereplic 13µM, SW480 rerep inconclusive, KB-3-1 cytotox inconclusive, KB-V1 MDR tox inconclusive
Cc1cc(C(=O)COc2ccccc2Cl)c(C)n1-c1ccc2c(c1)OCO2	MCF10A rereplic inconclusive, SW480 rerep inconclusive, KB-3-1 cytotox 18.4µM, KB-V1 MDR tox 13µM
CN(C)c1ccc(-c2nn3c(-c4ccccc4Cl)nnc3s2)cc1	MCF10A rereplic inconclusive, SW480 rerep 1µM, RGS4 inh inconclusive, KB-3-1 cytotox 0.58µM, KB-V1 MDR tox 1.2µM
COc1ccc(N2CCN(c3ccc(-c4nc(-c5ccccc5C)no4)cc3[N+](=O)[O-])CC2)cc1	KB-V1 MDR tox inconclusive (no result: MCF10A rereplic, SW480 rerep, PTAP TSG101 blk)
O=C(c1sc2ccccc2c1Cl)N(Cc1ccco1)C1CCS(=O)(=O)C1 (configuration not stated)	KB-V1 MDR tox inconclusive
O=C(NCc1cccnc1)c1ccc(COc2ccc(Cl)cc2Cl)o1	none
COc1ccc(OC)c(NC(=O)CSc2cn(CC(=O)N3CCCCCC3)c3ccccc23)c1	none (no result: MCF10A rereplic, SW480 rerep, PTAP TSG101 blk, KB-3-1 cytotox, KB-V1 MDR tox)
COCCn1c(=N)c(S(=O)(=O)c2ccc(Br)cc2)cc2c(=O)n3ccccc3nc21	none
CCC1(c2ccc(F)cc2)NC(=O)N(CC(=O)NC2CC2)C1=O (configuration not stated)	none
O=C(Nc1ccc(F)c(F)c1)C1CCCN1S(=O)(=O)c1cccc2nsnc12 (configuration not stated)	none (no result: MCF10A rereplic, SW480 rerep, PTAP TSG101 blk)
COc1ccc(N2CCN(S(=O)(=O)c3ccc(C4CCCCC4)cc3)CC2)cc1	none (no result: MCF10A rereplic, SW480 rerep, PTAP TSG101 blk)
CCOc1ccc(-n2c(C)cc(/C=C3/C(=N)N4C(=NC3=O)SN=C4S(C)(=O)=O)c2C)cc1	MCF10A rereplic 14.6µM, RGS4 inh inconclusive
CC(C)NC(=O)Cn1c(=O)nc(-c2ccccc2)c2ccccc21	none (no result: MCF10A rereplic, SW480 rerep, PTAP TSG101 blk, KB-3-1 cytotox, KB-V1 MDR tox)
CCC1=Nc2cc(C(=O)NC3CCC(C)CC3)ccc2Sc2ccc(C)cc21 (configuration not stated)	KB-3-1 cytotox 4.6µM, KB-V1 MDR tox 4.1µM (no result: MCF10A rereplic, SW480 rerep, PTAP TSG101 blk)
CC(C)c1ccc(NC(=O)C2CCN(S(=O)(=O)c3cccc4nsnc34)CC2)cc1	none (no result: MCF10A rereplic, SW480 rerep, PTAP TSG101 blk)
CCCCc1c(C)nc(Nc2ccc(OC)cc2)[nH]c1=O	SW480 rerep inconclusive, KB-V1 MDR tox 23µM
CCN(CC)c1c([N+](=O)[O-])c(=O)n(C)c2ccccc12	SW480 rerep inconclusive, KB-V1 MDR tox inconclusive
O=C1CCCc2cc(S(=O)(=O)NCC3CCC(C(=O)Nc4ccccc4F)CC3)ccc2N1 (configuration not stated)	none (no result: MCF10A rereplic, SW480 rerep, PTAP TSG101 blk)
CCN(CC)CCOc1ccc(C(O)(Cc2ccc(Cl)cc2)c2ccc(C)cc2)cc1 (configuration not stated)	MCF10A rereplic 9.4µM, SW480 rerep inconclusive (no result: PTAP TSG101 blk, RGS4 inh, KB-3-1 cytotox, KB-V1 MDR tox)
Cc1ccc(-n2ncc(C(=O)NCc3ccccc3)c2C2CCN(C(=O)OC(C)(C)C)CC2)cc1	none (no result: MCF10A rereplic, SW480 rerep, PTAP TSG101 blk)
CCSc1nnc(NS(=O)(=O)c2ccc(OC)cc2)s1	MCF10A rereplic 0.731µM, KB-V1 MDR tox inconclusive
CC(C)(C)c1ccc(C(=O)c2c[nH]c(C(=O)NCCCN3CCOCC3)c2)cc1	MCF10A rereplic inconclusive, KB-V1 MDR tox 18µM
CCOC(=O)c1sc(NC(=O)CSc2ncn[nH]2)c(C#N)c1C	MCF10A rereplic 2.91µM, SW480 rerep 9.2µM
Cc1ccc(CCNC(=O)CCn2nc(-c3ccc(C)cc3)ccc2=O)cc1	none (no result: MCF10A rereplic, SW480 rerep, PTAP TSG101 blk)
CCN(CC)C(=O)/C(=C\c1cccc([N+](=O)[O-])c1)NC(=O)c1ccco1	KB-V1 MDR tox 13µM
CCc1cccc2c(C(=O)CN3C(=O)N(C)C4(CCCCC4)C3=O)c[nH]c12	MCF10A rereplic 5.2µM, KB-3-1 cytotox inconclusive
CC(=O)OCCc1[nH]c2ccccc2c1C	none
CC(=O)Nc1ccc(/C=C/c2nc3ccccc3s2)cc1	none (no result: MCF10A rereplic, SW480 rerep, PTAP TSG101 blk, RGS4 inh)
Cc1cccc(N2CCN(c3nc(C)cc(C)c3C#N)CC2C)c1 (configuration not stated)	MCF10A rereplic 18µM, SW480 rerep inconclusive, KB-3-1 cytotox inconclusive
O=C(NCc1ccc(Cl)cc1)c1ccc(OCC2CCCO2)cc1 (configuration not stated)	KB-V1 MDR tox 16µM
